PubChem BioAssay (Tox21)
A number with no mark means an inactive call. Inconclusive results are not listed. A call without a number means that no potency is given here. The source made the active and inactive calls. Calls follow the shape of the dose curve; as a rule, active = well fitted curve in the direction sought with a large enough effect in the repeat runs; inconclusive = weak or mixed curves; inactive = no such curve, though single readings can be large; an effect the other way counts as inactive or inconclusive.

Experiments:
[1] = qHTS RealTime-Glo MT Cell Viability Assay in HepG2 cells - 40 hour (AID 1224870); also: nearly all actives have a fitted effect of over 50% in size
Outline: (§1)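 Real-time viability: cells seeded at 600 per well together with NanoLuc and cell-permeant prosubstrate, compounds added after 5 h incubation. Luminescence tracked at 0, 8, 16, 24, 32 and 40 h of exposure.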

[2] = A CellTox Green Cytotoxicity Assay to monitor cytotoxicity in HEK293 cells - 40 hour (AID 1224871); also: nearly all actives have a fitted effect of over 45% in size
Outline: (§2)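 Homogeneous no-lysis format: HEK293 cell suspension mixed with CellTox Green reagent, seeded, incubated 5 h at 37 C/5% CO2, then dosed by pintool with compound in DMSO.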

[3] = qHTS RealTime-Glo MT Cell Viability Assay in HEK293 cells - 16 hour (AID 1224872); also: nearly all actives have a fitted effect of over 50% in size; also: potency is read from the fitted curve at half-maximal effect
Outline: (§3)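 Viability tracked continuously by luminescence as live cells reduce a prosubstrate for NanoLuc; HEK293 cells preincubated 5 h, compound-treated at 37 C, and read at 0, 8, 16, 24, 32 and 40 h.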

[4] = qHTS RealTime-Glo MT Cell Viability Assay in HepG2 cells - 8 hour (AID 1224873); also: nearly all actives have a fitted effect of over 55% in size
Outline: as §1

[5] = qHTS RealTime-Glo MT Cell Viability Assay in HEK293 cells - 40 hour (AID 1224874); conditions: RealTime-Glo luminescence; max response: hits give low values; also: nearly all actives have a fitted effect of over 50% in size; also: potency is read from the fitted curve at half-maximal effect
Outline: (§4)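 Measured as luminescence from the same continuously cultured HEK293 wells at successive time points (0, 8, 16, 24, 32, 40 h) after compound addition. Reagent present from seeding; dosing at 5 h; incubation 37 C.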

[6] = A CellTox Green Cytotoxicity Assay to monitor cytotoxicity in HEK293 cells - 24 hour (AID 1224875); also: series mostly up to about 77 µM; nearly all actives have a fitted effect of over 45% in size
Outline: as §2

[7] = A CellTox Green Cytotoxicity Assay to monitor cytotoxicity in HepG2 cells - 16 hour (AID 1224876); also: nearly all actives have a fitted effect of over 45% in size
Outline: (§5)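 Fluorescent DNA-binding dye, 600 HepG2 cells/well, 5 h preincubation then compound in DMSO; same plates read at 0–40 h, 37 C.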

[8] = qHTS RealTime-Glo MT Cell Viability Assay in HepG2 cells - 32 hour (AID 1224877); also: nearly all actives have a fitted effect of over 55% in size
Outline: (§6)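 Viability was tracked continuously by NanoLuc luminescence from prosubstrate reduced by living HepG2 cells, at successive time points over 40 h of compound exposure. Cells with reagent were preincubated 5 h at 37 °C before compound addition.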

[9] = A CellTox Green Cytotoxicity Assay to monitor cytotoxicity in HepG2 cells - 24 hour (AID 1224878); also: nearly all actives have a fitted effect of over 45% in size
Outline: as §5

[10] = A CellTox Green Cytotoxicity Assay to monitor cytotoxicity in HepG2 cells - 40 hour (AID 1224879); also: nearly all actives have a fitted effect of over 40% in size
Outline: as §5

[11] = A CellTox Green Cytotoxicity Assay to monitor cytotoxicity in HEK293 cells - 32 hour (AID 1224881); also: nearly all actives have a fitted effect of over 40% in size
Outline: as §2

[12] = A CellTox Green Cytotoxicity Assay to monitor cytotoxicity in HepG2 cells - 0 hour (AID 1224882); also: nearly all actives have a fitted effect of over 35% in size
Outline: as §5

[13] = A CellTox Green Cytotoxicity Assay to monitor cytotoxicity in HepG2 cells - 32 hour (AID 1224883); also: nearly all actives have a fitted effect of over 50% in size
Outline: as §5

[14] = qHTS RealTime-Glo MT Cell Viability Assay in HepG2 cells - 16 hour (AID 1224885); also: nearly all actives have a fitted effect of over 50% in size
Outline: as §6

[15] = qHTS RealTime-Glo MT Cell Viability Assay in HEK293 cells - 24 hour (AID 1224886); also: nearly all actives have a fitted effect of over 50% in size; also: potency is read from the fitted curve at half-maximal effect
Outline: as §3

[16] = qHTS RealTime-Glo MT Cell Viability Assay in HEK293 cells - 8 hour (AID 1224887); also: nearly all actives have a fitted effect of over 50% in size; also: potency is read from the fitted curve at half-maximal effect
Outline: as §4

[17] = A CellTox Green Cytotoxicity Assay to monitor cytotoxicity in HEK293 cells - 16 hour (AID 1224888); also: nearly all actives have a fitted effect of over 35% in size
Outline: as §2

[18] = qHTS RealTime-Glo MT Cell Viability Assay in HepG2 cells - 0 hour (AID 1224889); also: nearly all actives have a fitted effect of over 50% in size
Outline: as §6

[19] = A CellTox Green Cytotoxicity Assay to monitor cytotoxicity in HEK293 cells - 8 hour (AID 1224884); also: nearly all actives have a fitted effect of over 35% in size
Outline: as §2

[20] = qHTS RealTime-Glo MT Cell Viability Assay in HEK293 cells - 0 hour (AID 1224880)
Outline: as §4

## CC(COc1ccccc1)NC(C)C(O)c1ccc(O)cc1 (configuration not stated)
[1]
  Potency: inactive
[2]
  Potency: inactive
[3]
  Potency: inactive
[4]
  outcome: inactive
[5]
  max response: -6.13%
[6]
  Potency: inactive
[7]
  Potency: inactive
[8]
  Potency: inactive
[9]
  Potency: inactive
[10]
  Potency: inactive
[11]
  Potency: inactive
[12]
  Potency: inactive
[13]
  Potency: inactive
[14]
  outcome: inactive
[15]
  Potency: inactive
[16]
  Potency: inactive
[17]
  Potency: inactive
[18]
  Potency: inactive

## CCCCCCCCOCCCN
[1]
  Potency: inactive
[2]
  Potency: inactive
[3]
  Potency: inactive
[4]
  outcome: inactive
[5]
  max response: 2.92%
[6]
  Potency: inactive
[7]
  Potency: inactive
[8]
  Potency: inactive
[9]
  Potency: inactive
[11]
  Potency: inactive
[12]
  Potency: inactive
[13]
  Potency: inactive
[19]
  Potency: inactive
[14]
  outcome: inactive
[15]
  Potency: inactive
[16]
  Potency: inactive
[17]
  Potency: inactive

## CC(C)(C(=O)O)c1ccc(C(O)CCCN2CCC(C(O)(c3ccccc3)c3ccccc3)CC2)cc1 (configuration not stated)
[1]
  Potency: inactive
[2]
  Potency: inactive
[3]
  Potency: inactive
[4]
  outcome: inactive
[6]
  Potency: inactive
[7]
  Potency: inactive
[8]
  Potency: inactive
[9]
  Potency: inactive
[10]
  Potency: inactive
[20]
  Potency: inactive
[11]
  Potency: inactive
[12]
  Potency: inactive
[13]
  Potency: inactive
[19]
  Potency: inactive
[14]
  outcome: inactive
[15]
  Potency: inactive
[16]
  Potency: inactive
[17]
  Potency: inactive
[18]
  Potency: inactive

## Nc1nc(Cl)nc2c1ncn2[C@H]1C[C@H](O)[C@@H](CO)O1
[1]
  Potency: inactive
[2]
  Potency: inactive
[3]
  Potency: inactive
[4]
  outcome: inactive
[5]
  max response: -25.7%
[6]
  Potency: inactive
[7]
  Potency: inactive
[8]
  Potency: inactive
[9]
  Potency: inactive
[20]
  Potency: inactive
[11]
  Potency: inactive
[12]
  Potency: inactive
[13]
  Potency: inactive
[19]
  Potency: inactive
[15]
  Potency: inactive
[16]
  Potency: inactive
[18]
  Potency: inactive

## NCCOCCOCCN
[1]
  Potency: inactive
[2]
  Potency: inactive
[3]
  Potency: inactive
[4]
  outcome: inactive
[5]
  max response: -14%
[6]
  Potency: inactive
[7]
  Potency: inactive
[8]
  Potency: inactive
[9]
  Potency: inactive
[20]
  Potency: inactive
[11]
  Potency: inactive
[12]
  Potency: inactive
[13]
  Potency: inactive
[19]
  Potency: inactive
[14]
  outcome: inactive
[15]
  Potency: inactive
[16]
  Potency: inactive
[18]
  Potency: inactive

## C(/C=C/C=C/Nc1ccccc1)=Nc1ccccc1
[1]
  Potency: inactive
[2]
  Potency: inactive
[3]
  Potency: inactive
[4]
  outcome: inactive
[6]
  Potency: inactive
[7]
  Potency: inactive
[8]
  Potency: inactive
[9]
  Potency: inactive
[10]
  Potency: inactive
[20]
  Potency: inactive
[11]
  Potency: inactive
[13]
  Potency: inactive
[19]
  Potency: inactive
[14]
  outcome: inactive
[15]
  Potency: inactive
[16]
  Potency: inactive
[17]
  Potency: inactive
[18]
  Potency: inactive

## CCCc1ccc(OC)cc1
[1]
  Potency: inactive
[2]
  Potency: inactive
[3]
  Potency: inactive
[4]
  outcome: inactive
[5]
  max response: 11.9%
[6]
  Potency: inactive
[7]
  Potency: inactive
[8]
  Potency: inactive
[9]
  Potency: inactive
[20]
  Potency: inactive
[11]
  Potency: inactive
[12]
  Potency: inactive
[13]
  Potency: inactive
[19]
  Potency: inactive
[14]
  outcome: inactive
[15]
  Potency: inactive
[16]
  Potency: inactive
[17]
  Potency: inactive
[18]
  Potency: inactive

## C/C(=C(\CCO)SS/C(CCO)=C(\C)N(C=O)Cc1cnc(C)nc1N)N(C=O)Cc1cnc(C)nc1N
[1]
  Potency: inactive
[2]
  Potency: inactive
[3]
  Potency: inactive
[4]
  outcome: inactive
[6]
  Potency: inactive
[7]
  Potency: inactive
[8]
  Potency: inactive
[9]
  Potency: inactive
[10]
  Potency: inactive
[20]
  Potency: inactive
[12]
  Potency: inactive
[13]
  Potency: inactive
[19]
  Potency: inactive
[14]
  outcome: inactive
[15]
  Potency: inactive
[16]
  Potency: inactive
[17]
  Potency: inactive
[18]
  Potency: inactive

## CCC[Si](OC)(OC)OC
[1]
  Potency: inactive
[2]
  Potency: inactive
[3]
  Potency: inactive
[4]
  outcome: inactive
[6]
  Potency: inactive
[7]
  Potency: inactive
[8]
  Potency: inactive
[9]
  Potency: inactive
[10]
  Potency: inactive
[20]
  Potency: inactive
[11]
  Potency: inactive
[12]
  Potency: inactive
[13]
  Potency: inactive
[19]
  Potency: inactive
[14]
  outcome: inactive
[15]
  Potency: inactive
[16]
  Potency: inactive
[18]
  Potency: inactive

## CC(=O)Nc1ccccc1O
[1]
  Potency: inactive
[2]
  Potency: inactive
[3]
  Potency: inactive
[4]
  outcome: inactive
[6]
  Potency: inactive
[7]
  Potency: inactive
[8]
  Potency: inactive
[9]
  Potency: inactive
[10]
  Potency: inactive
[20]
  Potency: inactive
[11]
  Potency: inactive
[12]
  Potency: inactive
[13]
  Potency: inactive
[19]
  Potency: inactive
[14]
  outcome: inactive
[16]
  Potency: inactive
[17]
  Potency: inactive
[18]
  Potency: inactive

## O=C(OCCOCCOCCOC(=O)c1ccccc1)c1ccccc1
[1]
  Potency: inactive
[2]
  Potency: inactive
[3]
  Potency: inactive
[4]
  outcome: inactive
[5]
  max response: 13.2%
[6]
  Potency: inactive
[7]
  Potency: inactive
[8]
  Potency: inactive
[11]
  Potency: inactive
[12]
  Potency: inactive
[14]
  outcome: inactive
[17]
  Potency: inactive
[18]
  Potency: inactive

## CC(C)(Cc1c[nH]c2ccccc12)NCC(O)COc1ccccc1C#N (configuration not stated)
[1]
  Potency: inactive
[2]
  Potency: inactive
[3]
  Potency: 16.9 µM (active)
[4]
  outcome: inactive
[5]
  Potency: 19 µM (active)
[6]
  Potency: inactive
[7]
  Potency: inactive
[8]
  Potency: inactive
[20]
  Potency: inactive
[11]
  Potency: inactive
[12]
  Potency: inactive
[19]
  Potency: inactive
[14]
  outcome: inactive
[15]
  Potency: 9.52 µM (active)
[16]
  Potency: 7.56 µM (active)
[17]
  Potency: inactive
[18]
  Potency: inactive

## Cc1c(-c2cccnc2)c2ccccc2n1CCCCC(=O)O
[1]
  Potency: inactive
[2]
  Potency: inactive
[3]
  Potency: inactive
[4]
  outcome: inactive
[5]
  max response: 2.18%
[6]
  Potency: inactive
[7]
  Potency: inactive
[8]
  Potency: inactive
[9]
  Potency: inactive
[20]
  Potency: inactive
[11]
  Potency: inactive
[12]
  Potency: inactive
[13]
  Potency: inactive
[19]
  Potency: inactive
[14]
  outcome: inactive
[15]
  Potency: inactive
[16]
  Potency: inactive
[18]
  Potency: inactive

## C/C=C1\[C@H]2C=C(C)C[C@]1(N)c1ccc(=O)[nH]c1C2
[1]
  Potency: inactive
[2]
  Potency: inactive
[3]
  Potency: inactive
[4]
  outcome: inactive
[6]
  Potency: inactive
[7]
  Potency: inactive
[8]
  Potency: inactive
[9]
  Potency: inactive
[10]
  Potency: inactive
[20]
  Potency: inactive
[11]
  Potency: inactive
[12]
  Potency: inactive
[13]
  Potency: inactive
[19]
  Potency: inactive
[14]
  outcome: inactive
[15]
  Potency: inactive
[16]
  Potency: inactive
[17]
  Potency: inactive
[18]
  Potency: inactive
